# Assay results: the supplement of paper PMC12808144
# A number with no mark means an inactive call.
# Tested on: Mel-DCC-11
# Test: cell viability relative to DMSO control (fraction of DMSO control); higher = less cytotoxic, active = 0.5 or less
# Conditions: 1 µM; 120 h
# Procedure, shortened: (§1)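 For 120 h, duplicate wells of 384-well plates held 1 µM of each of 315 approved anti-cancer drugs (TargetMol), spotted acoustically before cells were added in 40 µl per well. Immortalized NHEM-hTERT melanocytes were seeded at 2500/well, and patient-derived Mel-DCC-11 plus its resistant subline Mel-DCC-11-R at 1500/well. The subline was run both without and with 8 µM of its selecting drug, and ATPlite 1step luminescence was read. Viability was normalised to vehicle-treated wells and averaged over the two replicates.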
row,Compound,cell viability
1,CCc1cn([C@H]2C[C@H](O)[C@@H](CO)O2)c(=O)[nH]c1=O [Edoxudine],0.621
2,Cn1nnc(-c2ccc(-c3ccc(N4C[C@H](CO)OC4=O)cc3F)cn2)n1 [Torezolid],2
3,CC(C)(C)c1nc(-c2cccc(NS(=O)(=O)c3c(F)cccc3F)c2F)c(-c2ccnc(N)n2)s1 [Dabrafenib],0.332 (active)
4,[Cl][Pt+2][Cl] [Cisplatin],1.12
5,Cl.NNc1nncc2ccccc12 [Hydralazine hydrochloride],1.17
6,COc1cc2nccc(Oc3ccc(NC(=O)Nc4cc(C)on4)c(Cl)c3)c2cc1OC [Tivozanib],1.13
7,CC[C@]1(O)C[C@@H]2C[N@@](CCc3c([nH]c4ccccc34)[C@@](C(=O)OC)(c3cc4c(cc3OC)N(C)[C@H]3[C@@](O)(C(=O)OC)[C@H](OC(C)=O)[C@]5(CC)C=CCN6CC[C@]43[C@@H]65)C2)C1.O=S(=O)(O)O [Vinblastine sulfate],0.428 (active)
8,CO[C@H]1C(=O)[C@]2(C)[C@@H](OC)C[C@H]3OC[C@@]3(OC(C)=O)[C@H]2[C@H](OC(=O)c2ccccc2)[C@]2(O)C[C@H](OC(=O)[C@H](O)[C@@H](NC(=O)OC(C)(C)C)c3ccccc3)C(C)=C1C2(C)C [Cabazitaxel],0.81
9,CC1(C)CCC(C)(C)c2cc(NC(=O)c3ccc(C(=O)O)cc3)ccc21 [Tamibarotene],1.17
10,CC[C@]1(O)C[C@H]2CN(CCc3c([nH]c4ccccc34)[C@@](C(=O)OC)(c3cc4c(cc3OC)N(C=O)[C@H]3[C@@](O)(C(=O)OC)[C@H](OC(C)=O)[C@]5(CC)C=CCN6CC[C@]43[C@@H]65)C2)C1.O=S(=O)(O)O [Vincristine sulfate],0.517

# Tested on: NHEM-hTERT
# Test: as above
# Conditions: 1 µM; 120 h
# Procedure, shortened: as §1
row,Compound,cell viability
1,NC(=O)NO [Hydroxyurea],1.1
2,COc1ccc2cc3[n+](cc2c1OC)CCc1cc2c(cc1-3)OCO2 [Berberine],1.1
3,COC(=O)[C@]12CCC(C)(C)C[C@H]1[C@H]1C(=O)C=C3[C@@]4(C)C=C(C#N)C(=O)C(C)(C)[C@@H]4CC[C@@]3(C)[C@]1(C)CC2 [Bardoxolone Methyl],0.0925 (active)
4,COC(=O)N[C@@H](C)CNc1nccc(-c2cn(C(C)C)nc2-c2cc(Cl)cc(NS(C)(=O)=O)c2F)n1 [Encorafenib],0.972
5,CCc1cc2c(cc1N1CCC(N3CCOCC3)CC1)C(C)(C)c1[nH]c3cc(C#N)ccc3c1C2=O [Alectinib],0.977
6,Nc1ncn([C@@H]2O[C@H](CO)[C@@H](O)[C@H]2O)c(=O)n1 [Mylosar],0.874
7,CC(=O)c1c(C)c2cnc(Nc3ccc(N4CCNCC4)cn3)nc2n(C2CCCC2)c1=O.O=S(=O)(O)CCO [Palbociclib Isethionate],1.03
8,CCCCc1nc2cc(/C=C/C(=O)NO)ccc2n1CCN(CC)CC [Pracinostat],0.747
9,CC(C)(CO)c1cc2cc(NC(=O)C3(c4ccc5c(c4)OC(F)(F)O5)CC3)c(F)cc2n1C[C@@H](O)CO,1.06
10,CCOc1cc2ncc(C#N)c(Nc3ccc(OCc4ccccn4)c(Cl)c3)c2cc1NC(=O)/C=C/CN(C)C [Neratinib],0.732
11,CCN(CC)CCOc1ccc2c(c1)C(=O)c1cc(OCCN(CC)CC)ccc1-2.Cl.Cl [Tilorone dihydrochloride],1.15
12,C[C@@H]1O[C@@H](O[C@H]2[C@H](Oc3cc(O)c4c(c3)O[C@H](c3ccc(O)cc3)CC4=O)O[C@H](CO)[C@@H](O)[C@@H]2O)[C@H](O)[C@H](O)[C@H]1O [Naringin],0.986
13,COc1cc(NS(C)(=O)=O)ccc1Nc1c2ccccc2nc2ccccc12 [Amsacrine],0.72
14,CCCS(=O)(=O)Nc1ccc(F)c(C(=O)c2c[nH]c3ncc(-c4ccc(Cl)cc4)cc23)c1F [Vemurafenib],0.746
15,COc1cc2ncnc(Nc3ccc(F)c(Cl)c3)c2cc1NC(=O)/C=C/CN1CCCCC1 [Dacomitinib],1.03
16,CS(=O)(=O)c1ccc(C2=C(c3ccccc3)C(=O)OC2)cc1 [Rofecoxib],0.925
17,COC(=O)c1ccc2c(c1)NC(=O)/C2=C(\Nc1ccc(N(C)C(=O)CN2CCN(C)CC2)cc1)c1ccccc1 [Nintedanib],0.909
18,Cl.N=C1CCCN1Cc1[nH]c(=O)[nH]c(=O)c1Cl [Tipiracil hydrochloride],0.914

row,Compound,cell viability
1,CC1(COc2ccc3c(c2)ncn3-c2ccc3cccc(N4CCC(N)CC4)c3n2)COC1 [Crenolanib],0.873
2,COc1c2occc2cc2ccc(=O)oc12 [8-Methoxypsoralen],1.09
3,C=CC(=O)Nc1cc(Nc2nccc(-c3cn(C)c4ccccc34)n2)c(OC)cc1N(C)CCN(C)C.CS(=O)(=O)O [Osimertinib mesylate],1.14
4,COC(=O)N[C@H](C(=O)N1CC2(CC2)C[C@H]1c1ncc(-c2ccc3c(c2)C(F)(F)c2cc(-c4ccc5nc([C@@H]6[C@H]7CC[C@H](C7)N6C(=O)[C@@H](NC(=O)OC)C(C)C)[nH]c5c4)ccc2-3)[nH]1)C(C)C [Ledipasvir],1.26
5,C[C@H]1O[C@@H](n2cc(F)c(=O)[nH]c2=O)[C@H](O)[C@@H]1O [Doxifluridine],0.863
6,N#CC1(c2ccc(NC(=O)c3cccnc3NCc3ccncc3)cc2)CCCC1 [Apatinib],0.966
7,CN(C)C/C=C/C(=O)Nc1cc2c(Nc3ccc(F)c(Cl)c3)ncnc2cc1O[C@H]1CCOC1.O=C(O)/C=C\C(=O)O.O=C(O)/C=C\C(=O)O [Afatinib Dimaleate],1.13
8,CCNC(=O)[C@@H]1CCCN1C(=O)[C@H](CCCN=C(N)N)NC(=O)[C@H](CC(C)C)NC(=O)[C@@H](CC(C)C)NC(=O)[C@H](Cc1ccc(O)cc1)NC(=O)[C@H](CO)NC(=O)[C@H](Cc1c[nH]c2ccccc12)NC(=O)[C@H](Cc1cnc[nH]1)NC(=O)[C@@H]1CCC(=O)N1 [Leuprorelin Acetate],0.879
9,CCc1cn([C@H]2C[C@H](O)[C@@H](CO)O2)c(=O)[nH]c1=O [Edoxudine],0.967
10,Cn1nnc(-c2ccc(-c3ccc(N4C[C@H](CO)OC4=O)cc3F)cn2)n1 [Torezolid],0.958
11,CC(C)(C)c1nc(-c2cccc(NS(=O)(=O)c3c(F)cccc3F)c2F)c(-c2ccnc(N)n2)s1 [Dabrafenib],0.976
12,[Cl][Pt+2][Cl] [Cisplatin],1.04
13,Cl.NNc1nncc2ccccc12 [Hydralazine hydrochloride],1.12
14,COc1cc2nccc(Oc3ccc(NC(=O)Nc4cc(C)on4)c(Cl)c3)c2cc1OC [Tivozanib],1.09
15,CC[C@]1(O)C[C@@H]2C[N@@](CCc3c([nH]c4ccccc34)[C@@](C(=O)OC)(c3cc4c(cc3OC)N(C)[C@H]3[C@@](O)(C(=O)OC)[C@H](OC(C)=O)[C@]5(CC)C=CCN6CC[C@]43[C@@H]65)C2)C1.O=S(=O)(O)O [Vinblastine sulfate],0.567
16,CO[C@H]1C(=O)[C@]2(C)[C@@H](OC)C[C@H]3OC[C@@]3(OC(C)=O)[C@H]2[C@H](OC(=O)c2ccccc2)[C@]2(O)C[C@H](OC(=O)[C@H](O)[C@@H](NC(=O)OC(C)(C)C)c3ccccc3)C(C)=C1C2(C)C [Cabazitaxel],0.692
17,CC1(C)CCC(C)(C)c2cc(NC(=O)c3ccc(C(=O)O)cc3)ccc21 [Tamibarotene],1.09
18,CC[C@]1(O)C[C@H]2CN(CCc3c([nH]c4ccccc34)[C@@](C(=O)OC)(c3cc4c(cc3OC)N(C=O)[C@H]3[C@@](O)(C(=O)OC)[C@H](OC(C)=O)[C@]5(CC)C=CCN6CC[C@]43[C@@H]65)C2)C1.O=S(=O)(O)O [Vincristine sulfate],0.642
